Results as given in the supplement of paper PMC13380429.
Unmarked numbers belong to inactive results.

Test system: Vero E6 infected with SARS-CoV-2
Assay: inhibition of SARS-CoV-2 cytopathic effect; higher = more antiviral protection, active = above 15
Conditions: 48 h

Row | SMILES | inhibition of SARS-CoV-2 cytopathic effect (1 nM) [%] | inhibition of SARS-CoV-2 cytopathic effect (8.33 nM) [%] | inhibition of SARS-CoV-2 cytopathic effect (100 nM) [%] | inhibition of SARS-CoV-2 cytopathic effect (833.33 nM) | inhibition of SARS-CoV-2 cytopathic effect (10000 nM)
1 | OC[C@H]1O[C@@H](c2ccc(F)c(Cc3cc4ccccc4s3)c2)[C@H](O)[C@@H](O)[C@@H]1O [ipragliflozin-L-proline] | 0.82 | -0.16 | 0.41 | 0.42% | 0.4%
2 | Oc1ccc(OC2CCCCO2)cc1 (stereo not given) [deoxyarbutin] | -1.9 | -1.93 | -0.6 | 0.9% | -0.71%
3 | Brc1c(Br)c(Br)c2[nH]nnc2c1Br [4,5,6,7-tetrabromobenzotriazole] | 1.42 | 3.75 | -0.07 | 1.63% | 3.61%
4 | CCc1ccc(CCOc2ccc(CC3SC(=O)NC3=O)cc2)nc1 (stereo not given) [pioglitazone] | -1.62 | 1.34 | 1.49 | -8.11% | 1.27%
5 | CCC1(c2ccc(N)cc2)CCC(=O)NC1=O (stereo not given) [aminoglutethimide] | -0.9 | 2.8 | 3.28 | 2.95% | 2.93%
6 | COc1ccc(CCN)cc1OC [homoveratrylamine] | 0.49 | 7.09 | 12.7 | 5.43% | 11.1%
7 | COC(=O)C1=CO[C@@H](O)[C@@H]2C(CO)=CC[C@H]12 [genipin] | -1.26 | 1 | 0.94 | -0.49% | -0.89%
8 | O=C(O[C@H]1C[C@H]2CC[C@@H](C1)[N+]21CCCC1)C(O)(c1ccccc1)c1ccccc1 [trospium] | -1.88 | 0.55 | 1.21 | -1.72% | -0.69%
9 | CC(=O)Oc1ccccc1C(=O)Oc1ccccc1C(=O)O [acetylsalicylsalicylic-acid] | -1.51 | 0.51 | 2.44 | -0.27% | 1.17%
10 | Cc1cc(Nc2ncnc3ccc(NC4=NC(C)(C)CO4)cc23)ccc1Oc1ccn2ncnc2c1 [tucatinib] | -2.37 | 0.54 | -5.16 | -3.64% | -12.7%
11 | O=C(CCCN1CCC2(CC1)C(=O)N(Cc1cccc(F)c1)CN2c1ccccc1)c1ccc(F)cc1 [3'-fluorobenzylspiperone] | 1.1 | 1.76 | 1.3 | 4.46% | 71.7% (active)
12 | CC[C@H](CC[C@@H](C)[C@H]1CC[C@H]2[C@@H]3CC=C4C[C@@H](O[C@@H]5O[C@H](CO)[C@@H](O)[C@H](O)[C@H]5O)CC[C@]4(C)[C@H]3CC[C@]12C)C(C)C [daucosterol] | 0.22 | -0.23 | 0.27 | 0.28% | -1.86%
13 | CCC(=O)O[C@@H]1CC(=O)O[C@H](C)C/C=C/C=C/[C@H](O)[C@H](C)C[C@H](CC=O)[C@H](O[C@@H]2O[C@H](C)[C@@H](O[C@H]3C[C@@](C)(O)[C@@H](OC(=O)CC)[C@H](C)O3)[C@H](N(C)C)[C@H]2O)[C@H]1OC [midecamycin] | -1.27 | -3.06 | -2.36 | -0.5% | -0.33%
14 | CCC(CC)[C@H](NC(C)=O)[C@@H]1[C@H](O)[C@@H](C(=O)O)C[C@H]1NC(=N)N [peramivir] | -2.46 | -0.07 | 0.34 | 0.01% | -0.82%
15 | O=[N+]([O-])/N=C1\NCCN1Cc1ccc(Cl)nc1 [imidacloprid] | 0.83 | 5.02 | 6.8 | 5.42% | 3.01%
16 | CN1CCN(c2ncc(-c3cc(Cl)cc(Cl)c3Cl)c(N)n2)CC1 [sipatrigine] | -3.16 | -4.99 | -2.74 | -3.24% | 2.7%
17 | COc1cc2c(cc1-c1c(C)noc1C)ncc1[nH]c(=O)n([C@H](C)c3ccccn3)c12 | -7.87 | -7.32 | -3.13 | 1.38% | -8.07%
18 | N=C(NCCCCCCNC(=N)NC(=N)Nc1ccc(Cl)cc1)NC(=N)Nc1ccc(Cl)cc1 [chlorhexidine] | 3.47 | 4.11 | 4.83 | 2.74% | -3.2%
19 | COc1cc(N2CCC(N)CC2)ccc1Nc1ncc(Cl)c(-c2c[nH]c3ccccc23)n1 | -1 | 0.49 | -1.87 | -3.58% | -8.45%

Row | SMILES | inhibition of SARS-CoV-2 cytopathic effect (1 nM) [%] | inhibition of SARS-CoV-2 cytopathic effect (8.33 nM) [%] | inhibition of SARS-CoV-2 cytopathic effect (100 nM) [%] | inhibition of SARS-CoV-2 cytopathic effect (833.33 nM) | inhibition of SARS-CoV-2 cytopathic effect (10000 nM)
20 | Cc1ccccc1N(C)C(=O)c1ccc([S+]([O-])c2nccs2)c([N+](=O)[O-])c1 (stereo not given) | -0.08 | -0.71 | 1.56 | 16.5% (active) | 12.2%
21 | CC1(C)CC[C@]2(NC(=O)C(C)(F)F)CC[C@]3(C)[C@H](C(=O)C=C4[C@@]5(C)C=C(C#N)C(=O)C(C)(C)[C@@H]5CC[C@]43C)[C@@H]2C1 [Omaveloxolone (RTA-408)] | 4.28 | 6.39 | 3.8 | 17.2% (active) | -13.7%
22 | COc1cc(C[C@H]2c3cc(OC)c(OC)cc3CCN2C)c(Oc2cc3c(cc2OC)-c2c(OC)c(OC)cc4c2[C@H](C3)N(C)CC4)cc1OC [thaliblastine] | 1.34 | 1.21 | -0.77 | 3.94% | 45.5% (active)
23 | CN(C)[C@@H]1CCc2[nH]c3ccc(NC(=O)c4ccc(F)cc4)cc3c2C1 | -0.2 | 0.81 | 1.23 | 3.46% | 4.97%
24 | O=C(/C=C/c1ccccc1)NCCO [brolitene] | -0.76 | -1.09 | -0.6 | -2.74% | 1.92%
25 | C[C@@H]1C[C@H]2[C@@H]3C[C@H](F)C4=CC(=O)C=C[C@]4(C)[C@@]3(F)[C@@H](O)C[C@]2(C)[C@@]1(O)C(=O)CO [flumethasone] | 0.24 | -0.72 | 1.45 | 0.62% | 0.56%
26 | CCOC(=O)c1ccc(N2NC(=O)/C(=C/c3ccc([N+](=O)[O-])o3)C2=O)cc1 | 1.63 | -1.91 | -0.91 | -2.48% | -6.2%
27 | NCCCNCCSP(=O)(O)O [amifostine] | 5.31 | 3.29 | 4.42 | 1.87% | 3.86%
28 | Nc1n[nH]c2nnc(-c3c(-c4ccccc4)nn4ccccc34)cc12 | 0.55 | -0.27 | -1.29 | 1.74% | -2.81%
29 | CN(CC(=O)O)C(=N)N [creatine] | -2.18 | 1.25 | -2.37 | -1.57% | -4.4%
30 | C[N+](C)(C)CCCCCC[N+](C)(C)C [hexamethonium] | -0.33 | 1.65 | 0.44 | -0.93% | -1.17%
31 | CC[N+](C)(CC)CCOC(=O)C(O)(c1ccccc1)C1CCCCC1 (stereo not given) [oxyphenonium] | -1.8 | -1.33 | -2.81 | 0.58% | -1.5%
32 | CCC(C(=O)O)c1ccc(CC(C)C)cc1 (stereo not given) [butibufen] | -2.32 | -1 | 1.35 | 2.34% | -0.15%
33 | O=c1n(CC2CO2)c(=O)n(CC2CO2)c(=O)n1CC1CO1 (stereo not given) [teroxirone] | -1.74 | -0.65 | 0.11 | 0.34% | 9.05%
34 | CC(C)=CCC/C(C)=C/CNCCNC1C2CC3CC(C2)CC1C3 (stereo not given) | 0.6 | 0.09 | 1.62 | 1.05% | 0.17%
35 | O=C1COc2nccc(-c3ccccc3F)c2CN1Cc1cc(C(F)(F)F)cc(C(F)(F)F)c1 | -0.76 | -1.69 | -0.49 | -2.79% | -1.55%
36 | O=C1NC(=O)c2c1c1c3ccccc3[nH]c1c1[nH]c3ccccc3c21 [arcyriaflavin-a] | -5.59 | -1.16 | -3.16 | -3.59% | -10.1%
37 | CN[C@@H](C)C(=O)N[C@H](C(=O)N1CCC[C@H]1C(=O)Nc1snnc1-c1ccccc1)C1CCCCC1 | 0.62 | -0.64 | -0.23 | -0.79% | -5.99%
38 | CNC(=O)c1cc(Oc2ccc(NC(=O)Nc3cc(C(C)(C)C)nn3-c3ccc4ncccc4c3)c(F)c2)ccn1 [rebastinib] | -1.46 | 0.18 | 1.77 | 5.75% | 8.96%
